Hits are enriched below; roughly 2.2% of the tested compounds scored in any of these assays.
FUS yeast rescue: FUS proteinopathy suppression in yeast; S. cerevisiae FUS-expressing, growth rescue, OD600, 24 h; actives 0.24% (n = 390,000); Potency, µM (titrated, usually from 76.6 µM), actives largely listed as activators; also: nearly all actives have a fitted effect of over 55% in size
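Restored growth of FUS-toxic S. cerevisiae, read as 600 nm absorbance after 24 h at 30C in galactose medium (starting OD 0.005). Controls CP55940 and DMSO.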
Abeta rescue: compounds reversing amyloid beta toxicity in yeast | yeast expressing A-beta42, growth rescue, OD600, 48 h; response scale: 0% DMSO, 100% iron-clioquinol control | Potency, µM (titrated, usually from 46.1 µM), actives largely listed as activators | actives 0.063% (n = 410,000); also: nearly all actives have a fitted effect of over 55% in size
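Yeast growth medium received pinned compounds, then yeast cells expressing toxic A-beta were added; plates incubated at 30 C for 48 hr. Growth read as absorbance at 600 nm, normalized to DMSO and equimolar FeCl3 plus clioquinol controls.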
Mito fusion yeast: mitochondrial division inhibition or fusion activation. S. cerevisiae fusion-defective mutant growth rescue, CellTiterGlo 48 h. Potency, µM (series often up to 46.1 µM), actives largely listed as activators. actives 0.23% (n = 320,000). AID 485298; also: nearly all actives have a fitted effect of over 45% in size
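Growth-rescue viability read-out: after 48 h at the non-permissive 37C in glycerol/ethanol YPEG, yeast mitochondrial fusion mutants are measured by CellTiterGlo luminescence; compounds (23 nl pinned per well) restoring growth score as division inhibitors or fusion activators.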
aSyn yeast inh: rescues yeast growth from alpha-synuclein toxicity | Yeast expressing alpha-synuclein, growth rescue, BacTiter-Glo, 24 h | Potency, µM (series often up to 46.1 µM), actives largely listed as activators | actives 0.14% (n = 370,000); also: nearly all actives have a fitted effect of over 65% in size
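Screening used galactose-induced yeast with toxic alpha-synuclein levels, exposed to compound for 24 hr at 30 deg C. Cell growth, read with BacTiter-Glo luminescence, gave the measured signal.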
TDP43 rescue: rescues yeast growth from TDP-43 toxicity | AID 652104 | actives 1.8% (n = 410,000) | Potency, µM (top dose mostly 46.1 µM), usual class: activators | TDP-43 expressing yeast growth rescue, BacTiter-Glo, 24 h; also: nearly all actives have a fitted effect of over 50% in size
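Galactose-induced TDP-43 yeast, OD600=0.02, compound pinned; 24 hr, 30 deg C; BacTiter-Glo luminescence for growth. Inhibitors of TDP-43 toxicity read as activators.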
Of the large screens only hits and unclear results are named; the others gave an inactive call; ! = not confirmed by another sample. Calls follow the shape of the dose curve; as a rule, active = well fitted curve in the direction sought with a large enough effect; inconclusive = small, poorly fitted or top-dose-only effect, or another doubt; inactive = no such curve, though single readings can be large; an effect the other way counts as inactive or inconclusive.

S=C(Nc1ccccc1Cl)OCCN1CCCC12CCC(c1ccccc1)CC2 (stereo not given)	none (no result: Abeta rescue, Mito fusion yeast, aSyn yeast inh, TDP43 rescue)
COc1ccc(/C=N/N2CCOCC2)cc1COc1ccc(Cl)cc1	TDP43 rescue 15.8µM (no result: FUS yeast rescue)
N=c1c2c(ncn1CCN1CCOCC1)Oc1ccc3ccccc3c1C2c1ccccc1 (stereo not given)	none (no result: aSyn yeast inh)
COc1cccc(CN2CCN(CCCc3ccccc3)C(CCO)C2)c1O (stereo not given)	none
CCCS(=O)(=O)NC(=O)C1(C)CCN(C(=O)c2cccc(OC(F)(F)F)c2)C1 (stereo not given)	none (no result: Mito fusion yeast)
CC(=O)C1=CCC(c2ccccc2Cl)N(S(=O)(=O)c2ccc(C)cc2)C1 (stereo not given)	FUS yeast rescue inconclusive, TDP43 rescue 20µM (no result: Mito fusion yeast)
CCN(CC)CCCNC(=O)CSc1nc2cccnc2n1C	none (no result: Abeta rescue, Mito fusion yeast, aSyn yeast inh, TDP43 rescue)
O=C(Nc1ccccc1)C1COc2ccccc2O1 (stereo not given)	none
COc1ccc(/C(N)=N/OC(=O)C2CCCCC2)cc1	TDP43 rescue 16µM
COC(=O)C1CN(Cc2ccccc2)CCS(=O)(=O)N1Cc1cn(Cc2ccccc2Br)nn1 (stereo not given)	FUS yeast rescue 14µM (no result: Abeta rescue, Mito fusion yeast, aSyn yeast inh, TDP43 rescue)
CCCCOCCCNC(=O)C[C@H]1C(=O)N(Cc2ccc(OC)cc2)C2=CCCC[C@@]21C(=O)OCC	none (no result: Abeta rescue, Mito fusion yeast, aSyn yeast inh, TDP43 rescue)
COc1ccc(-c2nn(-c3ccccc3)cc2/C=C/C(=O)N(C)CC(=O)Nc2cccc(F)c2)cc1OC	FUS yeast rescue inconclusive, TDP43 rescue inconclusive (no result: Mito fusion yeast)
CN1CCN(c2ccc3c(c2)Oc2ccccc2CN(Cc2cn(Cc4cccc(C(F)(F)F)c4)nn2)S3(=O)=O)CC1	none (no result: Abeta rescue, Mito fusion yeast, aSyn yeast inh, TDP43 rescue)
Cc1ccc(CNc2nc(Cl)c(C#N)s2)cc1	none
CCSc1nc2ccccc2c(=O)n1CCc1ccc(OC)c(OC)c1	FUS yeast rescue inconclusive, Mito fusion yeast inconclusive, aSyn yeast inh inconclusive, TDP43 rescue 18µM
Cc1ccsc1C(=O)Nc1n[nH]c(C(F)(F)F)n1	TDP43 rescue 35µM
C/C(=N\NC(N)=S)c1ccccc1	Abeta rescue inconclusive
CCn1c(-c2ccccc2)c(C(=O)CCl)c2ccccc21	aSyn yeast inh 11µM
O=C(Oc1ccc(O)cc1)C12CC3CC(CC(C3)C1)C2	Mito fusion yeast inconclusive, TDP43 rescue 14.1µM
Cc1cccn2c(=O)c3cc(C(=O)N4CCCC(C)C4)sc3nc12 (stereo not given)	TDP43 rescue inconclusive
O=C(COc1ccc(C2SCCS2)cc1)NNC(=O)C(Cl)Cl	none
CCCCCN(CCCCC)c1ccc(/C=C/c2ccnc3ccccc23)cc1	none (no result: FUS yeast rescue, Abeta rescue, Mito fusion yeast, TDP43 rescue)
COCCn1c(SCC(=O)Nc2ccc(NC(=O)c3ccco3)c(OC)c2)nc2ccccc2c1=O	none
Cc1cc(C)c(S(=O)(=O)NCC2CCC(C(=O)NCCc3ccccc3)CC2)c(C)c1 (stereo not given)	none (no result: Mito fusion yeast, aSyn yeast inh)
Oc1ccc(-c2nc3ccc4ccccc4c3c3c2CCC3)cc1O	Mito fusion yeast 16µM
O=C(Nc1ccc(S(=O)(=O)Nc2ncccn2)cc1)c1nn(Cc2ccccc2)c(=O)c2ccccc12	none
COc1ccc2cc3cc(C(=O)NCCN4CCc5ccccc5C4)oc3nc2c1	aSyn yeast inh 25µM, TDP43 rescue 11µM
CC(C)[C@H](NC(=O)N1CC(=O)Nc2ccccc21)C(=O)N1CCC[C@@H]1C(=O)O	none
S=c1[nH]nc2ccc3ccccc3n12	TDP43 rescue 13µM (no result: Mito fusion yeast)
O=C(c1cnn(-c2ccccc2)c1)c1ccccc1O	TDP43 rescue inconclusive
O=C(OCC(=O)C12CC3CC(CC(C3)C1)C2)c1ccc(CO)cc1	TDP43 rescue inconclusive
CCOC(=O)[C@]12CCCC3=C1N(CCC3)C(=O)[C@@H](CC(=O)NCCC(C)C)C2	none (no result: Abeta rescue, Mito fusion yeast, aSyn yeast inh, TDP43 rescue)
OCCCNc1nc(-c2ccc(Cl)cc2)nnc1-c1ccc(Br)cc1	Mito fusion yeast 13µM
Cc1ccc(C)c(NC(=O)CN(C)C(=O)c2ccc(-c3ccc(Cl)cc3)o2)c1	FUS yeast rescue inconclusive
COc1cc(/C=C/C(=O)c2c(O)ccc3c(C)cc(=O)oc23)ccc1O	aSyn yeast inh 5.01µM, TDP43 rescue inconclusive
Clc1cccc(CNc2ccn3nc(-c4cccc(Cl)c4)cc3n2)c1	Abeta rescue inconclusive, TDP43 rescue 11µM (no result: Mito fusion yeast)
N/C(Cc1ccc(Cl)cc1Cl)=N\OC(=O)c1ccccc1	TDP43 rescue inconclusive
COc1ccccc1C/C(N)=N/OC(=O)c1ccco1	TDP43 rescue 10µM
COc1cccc(Oc2cnc(N)nc2-c2ccc(OC)cc2O)c1	TDP43 rescue 10µM
C[C@H]1CN([C@@H](C)CO)C(=O)CCCn2nncc2CO[C@@H]1CN(C)S(=O)(=O)c1ccc(-n2cccn2)cc1	none (no result: Mito fusion yeast)
CCN1C(=O)[C@H]2[C@@H](c3ccc(-c4ccccc4)cc3)N3CCC[C@@]3(C(=O)OC)[C@H]2C1=O	FUS yeast rescue inconclusive, Abeta rescue inconclusive, Mito fusion yeast inconclusive, TDP43 rescue 35µM

Assay outcomes (PubChem)
